# Test results published in PubChem BioAssay AID493191 (Broad Institute, 2011).
# Among all 1,300 compounds or so, about 330 (25%) were called active. Not all results are given here. Entries with a potency or affinity are not part of this list. Values without a mark were called inactive. The rule behind the calls is not given here.
# Experiment: growth inhibition of MALME3 cells – cell-based, CellTiter-Glo, cherry-picked, orthogonal assay for MITF inhibitor project, dose response (AID 493191)
# Details: MALME3 melanoma viability, CellTiter-Glo luminescence, 24 h; series mostly up to 35 µM; activity change, negative = inhibition: at the top concentration
row,SMILES,"activity change, negative = inhibition"
1,CCCc1ccc(-c2ccc(/C=C/C(=O)O)cc2)nc1,-14.1%
2,COc1cc(OC)cc(C(=O)N[C@H](C(=O)Nc2nc3ccccc3[nH]2)C(C)C)c1,-12.2%
3,CCCCNc1nc(=S)n(-c2ccccc2)c(C)c1C(C)=O,-0.88%
4,Cc1cc(Br)ccc1OCc1nc(-c2cccnc2)no1,22.1%
5,CCOC(=O)c1cc(-c2ccc(OC)cc2)n[nH]1,-1.15%
6,CC(=O)COc1ccc2cc(-c3ccccc3)c(=O)oc2c1,5.42%
7,COc1ccc(Cn2c(-c3ccc(C)cc3)c[n+]3ccccc23)cc1,-41.9%
8,CC(=O)N(c1nnc(-c2cccc(C)c2)s1)C1CCCC1,1.3%
9,O=C(Nc1ccc2nc(-c3ccccc3)[nH]c2c1)c1ccco1,-2.15%
10,Cc1cccc(NC(=O)Cc2ccc(Br)cc2)n1,3.14%
11,C/C(=N\NC(=O)Cc1ccc(Cl)cc1)c1ccccn1,-36.5%
12,CC(=NNc1nc2ccccc2o1)c1cc2ccccc2cn1,-27.3%
13,NCCCNc1nc(N)c([N+](=O)[O-])c(NC2CCCCC2)n1,-4.7%
14,CC(=O)c1ccc(N/C=C/C(=O)c2ccc(Br)cc2)cc1,-9.49%
15,COc1ccc(NC(=O)c2scc(S(=O)(=O)C(C)C)c2N)cc1,2.91%
16,C/C(=N\NC(=O)C(c1ccccc1)c1ccccc1)c1ccccn1,-16.6%
17,CCOC(=O)C1(Cc2ccccc2)CCCN(CCCn2cccn2)C1 (centres undefined),-1.46%
18,Cc1csc(N/N=C/c2ccc([N+](=O)[O-])cc2)n1,-4.58%
19,CN(C)S(=O)(=O)c1ccc(-c2csc(N/N=C/c3ccco3)n2)cc1,-18%
20,COC(=O)c1ccc(/C=C(\C#N)C(=O)NC(C)c2ccccc2)cc1 (centres undefined),-44.5%
21,COc1ccc(/C=C2\SC(=O)N(CCCC(=O)Nc3cc(Cl)ccc3C(=O)O)C2=O)cc1,2.02%
22,c1cc(CSc2nnc(-c3ccc4c(c3)OCO4)o2)ccn1,-39.7%
23,COc1ccc2c(C)nc(Nc3nc(-c4ccccc4)cc(=O)[nH]3)nc2c1,-29.7%
24,O=C(Nc1cc2c(cc1Cl)OCCO2)c1ccco1,2.69%
25,Nc1nnnn1/N=C/C(Br)=C/c1ccccc1,-24.4%
26,Cc1cc(C)nc(S/C=C/C(=O)c2ccccc2F)n1,-27.5%
27,Cn1nc([N+](=O)[O-])nc1S(C)(=O)=O,-9.21%

row,SMILES,"activity change, negative = inhibition"
1,CN(C)c1ccc(CNc2ccccn2)cc1,-1.21%
2,COC(=O)c1ccc(/C=N/Nc2nc(C)c(C)s2)cc1,-12.1%
3,O=C(CCNc1ccccc1)c1ccc2c(c1)OCO2,7.65%
4,CC1=NOC(=O)/C1=C\c1ccc(-c2cccc(Cl)c2)o1,-12.7%
5,COc1cc2ccccc2cc1C(=O)Nc1ccc(N2CCN(C)CC2)cc1,-5.36%
6,Cc1c(C(=O)N(CCO)Cc2ccccc2)oc2c(F)cccc12,-4.4%
7,CCC1CCCCN1CCCNC(=O)c1cn(CC)c2ccc(S(=O)(=O)N(C)C3CCCCC3)cc2c1=O (centres undefined),3.17%
8,COc1ccc(NC(=O)C2COc3ccccc3O2)cc1 (centres undefined),4.91%
9,O=C(O)CSCC(=O)Nc1ccc(C2CCCCC2)cc1,-15.5%
10,CC(C)OC(=O)CSc1nc2cc3c(cc2cc1C#N)OCO3,-0.146%
11,Cc1nn(-c2ccccc2Cl)c(Cl)c1/C=N/Nc1cccc(C(=O)O)c1,-4.55%
12,N#Cc1cc2c(nc1SC1CC(=O)N(c3ccccc3)C1=O)CCC2 (centres undefined),-6.38%
13,CCSc1ccccc1C(=O)n1nnc2ccccc21,-31.2%
14,COc1ccc(/C=C/c2cc(C(F)(F)F)on2)cc1,6.62%
15,Cc1[nH]nc(Nc2ccc(Br)cc2)c1[N+](=O)[O-],-14.8%
16,CCCCNC(=O)Nc1ccc(C2SCCS2)cc1,-0.988%
17,COc1ccc(COC(=O)c2cc([N+](=O)[O-])ccc2N2CCOCC2)cc1F,11.2%
18,Cc1ccccc1-n1ncc2c([N+](=O)[O-])cc([N+](=O)[O-])cc21,-38.6%
19,CCN1CCc2c(sc(NC(=O)c3ccc(S(=O)(=O)N4CCCC4)cc3)c2C(=O)NC)C1,0.364%
20,COc1ccc2nc(C)cc(SCC(=O)N/N=C/c3ccc(O)cc3O)c2c1,-15.7%
21,COc1ccc(-c2nc(-c3ccncc3)no2)cc1OC,-2.17%
22,COc1ccc(-c2cc(-c3ccccc3O)[nH]n2)cc1OC,14.5%
23,COc1ccc(/C=N/Nc2ccccn2)cc1OC,7.25%
24,O=C(Nc1nc2cc3c(cc2s1)OCO3)C1=COCCO1,-28.5%
25,C=CCn1c(C)cc(C(=O)Cn2ncc(Cl)c(Cl)c2=O)c1C,-34.7%
26,O=C(CCC(=O)c1ccc[nH]1)c1ccc(Cl)cc1,-1.41%
27,Cc1c(C#N)c(NC(=O)CCl)n(Cc2ccc(F)cc2)c1C,-31.5%

row,SMILES,"activity change, negative = inhibition"
1,Nc1nc2n[nH]nc2c(=O)[nH]1,-21.7%
2,CC(C)c1ccc(/C=C2\SC(=S)N(CCC(=O)N3CCCCC3CCO)C2=O)cc1 (centres undefined),9.88%
3,CSc1nc(N)n2nc(-c3ccccc3)cc2n1,-24.9%
4,O=C(Nc1ccc2c(c1)OCCO2)c1ccoc1,-8.78%
5,Cc1ccc(-c2noc(-c3ccno3)n2)cc1,-24.2%
6,CC(=C/c1ccco1)/C=N/N1CCN(c2ccccc2)CC1,-19.4%
7,COC(=O)C1=C(CN2CCCc3ccccc32)NC(=O)NC1c1ccc(F)cc1 (centres undefined),-1.92%
8,COc1ccc2nc(C)cc(NCc3cccc(C(F)(F)F)c3)c2c1,-2.53%
9,O=[N+]([O-])c1cccc(/C=N/Nc2ncc(Br)cn2)c1,6.28%
10,O=C(CSCC(=O)Nc1ccccc1)N/N=C/c1c(O)ccc2ccccc12,-12.1%
11,O=C(CNc1ccc2ccccc2c1)N/N=C/c1ccc([N+](=O)[O-])o1,-35.4%
12,Cc1cc2oc(=O)cc(C)c2cc1NC(=O)CCC(=O)O,-2.92%
13,C=CCSC(=S)NC1CCS(=O)(=O)C1 (centres undefined),-29.3%
14,CCOC(=O)COc1ccc2ccccc2c1/C=C/[N+](=O)[O-],-18.2%
15,N/C(CS(=O)(=O)c1ccccn1)=N\OC(=O)c1ccccc1Cl,-2.74%
16,O=C(O)/C=C/C(=O)c1ccc2c(c1)CCc1ccccc1-2,-35.3%
17,C=CCN1C(=O)S/C(=C\c2ccc(N3CCOCC3)cc2C)C1=O,-19.1%
18,CC(=O)Nc1ccc(-c2nc3ccccc3o2)cc1,7.41%
19,CC(=O)Nc1cccc(-c2nnc(-c3ccccc3)o2)c1,-3.6%
20,COc1cccc(/C=N/NC(=O)CN2CC(c3ccccc3)CC2=O)c1OC (centres undefined),3.58%
21,c1ccc(Cc2cc(-c3ccccc3)on2)cc1,5.16%
22,COc1ccc(NC(=O)NC(=O)c2ccccc2)cc1,10.3%
23,Cc1ccc(NC(=O)c2ccccc2)cc1,5.52%
24,O=C(Nc1ccc(Cl)cc1)Nc1cccc(C(=O)O)c1,-1.06%
25,Cc1ccc(C(=O)Nc2cnc3ccccc3c2)cc1,-11.4%
